# Measurements published in the supplement of paper PMC11417369.
# The full ranking holds about 25,000 sequences; the median of “ln(normalized median fluorescence intensity)” is about 7.1, and the highest 2% start at about 10. The full list was thinned out, with the highest values kept by preference.
# System: PfSIP2 AP2 domain 1 (GST-tagged)
# Assay: gcPBM binding intensity (ln(normalized median fluorescence intensity)); higher = stronger DNA binding
# Outline: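 GST-tagged P. falciparum DNA-binding domains, expressed in E. coli (about 25 μg on average), were applied for 1 h to an Agilent 4 × 180k array of primer-extended double-stranded 36-bp intergenic genomic probes plus negative controls. The binding buffer was 1× PBS with 1% milk, 0.2 mg/ml BSA, 0.5% salmon testes DNA and 0.03% Triton X-100. Bound protein was detected with Alexa488 anti-GST antibody and scanned at 488 nm. Binding intensity is the highest Masliner-normalised natural-log median intensity across replicate spots of either probe orientation.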
row,Sequence,gcPBM binding intensity (ln)
1,ATATACACCTGAGAGGTGCATATATATAAAATTTAC,11.2
2,TTATATAGGCAGATGGTGCATCTATTTATAAGCAAC,10.7
3,TTTTTTTTCAATGGTTGTACAAAGTAAAACAACAAA [XGTACX_site1582],7.2
4,AATAGGTGCCTTTTTTCACACACATGTCAACTAAAT [CACACA_site8846],9.34
5,TATATATATATGTATGCATGTTGTTTTTTATTTAAT [TGCATGCA_site343],9.27
6,GTTTGAATATATCAGGTGCATTTATAATTCATATGA,10.5
7,TTATTTATGATATATACACACTAACATTATTTATCC [CACACA_site6720],6.95
8,ATATGTAGAAGTAATGCACACATATGTATATATATA [CACACA_site8796],8.38
9,ATTGTGGCAATATATTGTACATGTAATATAAATATA [XGTACX_site5415],7.06
10,CCATTAAGACACATTGCACACGTGCACCCATAGAAA [CACACA_site4388],12.4
11,AATATTTTTTTTTAAACATGCATATTTGCATTACCC [TGCATGCA_site437],6.99
12,ATATACATATATATATGTACTGAAAAGAAAAGAATT [XGTACX_site150],7.08
13,TTTTTTTTTTTGTGAGTGCACGTATGAAGAGAAAAA,10.8
14,TAGAATGTATGTAGTGCACACCTCTATAATATATTA [CACACA_site1873],10.7
15,ATATATATATATATAACACACGTGTATTTATCTGTA [CACACA_site5922],9.33
16,ATTTTATATAATACATGTACAAAAGTTTAAATTTAT [XGTACX_site6196],7.13
17,AAGAATATATAGGACACACATACAATAATAAATATA [CACACA_site4119],7.25
18,TAAGAAATAAATAGTACACACATAGACACCCACCGA [CACACA_site1516],7.3
19,TAAAATATTTCAAAGGTGCAATGATAATTTAAGACG [GTGCAC_site9609],10.4
20,TGTAGTCTGGAGAAAAGTACACAGTATCTGGTAGCT [XGTACX_site2012],6.95
21,ACAAGTATTCCTTTTGCACACCTTTCTGCACCTTAT [CACACA_site3873],11.7
22,AAAAAAAAAAAAGAAACACACACATTTGTATATAAT [CACACA_site8648],6.93
23,AATATATGGTTTCATGATATTAAATTCAAAATAATG [CACACA_negctrl_site318],6.75

row,Sequence,gcPBM binding intensity (ln)
1,TGTGTTCATATATGCACACGCATATATATTATTGTT [CACACA_site3822],7.02
2,ATATATTTTTTTTTTTGTACGTATATTTATATAATT [XGTACX_site8719],7.1
3,TTCTTTGTAGTATATTAACACACAACTGTTTATAAT [CACACA_site9305],7.27
4,AAAAATATAATATAATGTACACATAAACAAAAAAAA [XGTACX_site3658],7.04
5,TAAAAGAAATAATATACACACATATATAAAAATAAA [CACACA_site1329],6.86
6,TTTTTTTTTTTTTTTTTTTTTTTTTTATGATATATA [GTGCAC_negctrl_site365],6.82
7,TTTATATGTATTAAGTGTACACATATAATGTGTTTG [XGTACX_site6629],7.29
8,ATATATATATTATATGCACACTAATAAGACTATTTA [CACACA_site5880],9.55
9,CTTCTTATTTTCTAATGTACGTACAAATCATTTATA [XGTACX_site2176],8
10,ATATATATATTTTATGCATGTTCATTTTCTATATTT [TGCATGCA_site442],8.1
11,AACCAAACAAATAAACGTACAAACATTACATATATT [XGTACX_site2265],7.05
12,TTGTTCTTTTTTTTTTTATTTTTTAATTTGAAAAGA [CACACA_negctrl_site209],7.03
13,AAATATAATATACAAAGTACTTTTTCATCTTATATA [XGTACX_site8771],6.84
14,ATAAAACGTACAATGGTGCATATAAATAATATATAT [GTGCAC_site9960],10.8
15,CCGTTGAACATATATGCACACACATAAAATAAAAAA [CACACA_site8761],7.65
16,TAAATTATATTATGCACACTTAAAAATATATTTAAC [CACACA_site3512],9.01
17,TATTTAAAATAATGTGCAAAAGAATAAATAAATAAA [TGCATGCA_negctrl_site194],7.23
18,GCCGCACCCAGATACGCACACAAGAAAAAAATATTC [CACACA_site3456],11.1
19,TTTTGCAATAATGTTGCACACTAAATAGTCATATAT [CACACA_site7977],7.61
20,GAAAAATTTTTATATGTGCACATGTTATATATAATT [GTGCAC_site9742],8.64
21,GCAAAGCACAAATATGCATGTAGATATAGAATAATG [TGCATGCA_site382],7.68
22,TGCAAGCTTATATAGGTGCACATGTATACGTGTTCA,11.3
